# Screens (PubChem)
# A selection: hits, their analogues and other compounds. The true share with any hit is near 3.8%.
# H9c2 protect: myocardial damage modulation in H9c2 cells. H9c2 cardiomyocytes, H2O2 injury protection, ATPLite, 2 h. protection from H2O2 cell death, % at 20 µM. 360,000 tested, 0.63% active;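 active = compounds giving at least 50% protection of heart cells from peroxide-induced death in the single-dose screen, raw or plate-pattern-corrected value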;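 also: 0% = DMSO wells with peroxide and 100% = DMSO wells without peroxide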
# aDG glyco act: alpha-DG glycosylation activation | Pro5-aDG cells, alpha-DG glycosylation AlphaScreen (IIH6); 0% Pro5, 100% B10-LARGE cell signal | activation, % at 10 µM | 360,000 tested, 0.22% active | AID 624168;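 active = activation of at least 8% versus controls, or a plate z-score of at least 8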;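 also: Pro5 are CHO cells carrying HIG-tagged alpha-DG that lacks glycosylation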
# Mot1-301 SUMO: blocks SUMOylation pathway, rescuing yeast Mot1-301 growth. S. cerevisiae Mot1-301 growth rescue, ATP luminescence, 38.5C; percent above DMSO median, 100 means doubled. growth rescue, % at 18.8 µM. 320,000 tested, 1% active. AID 2716;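 active = every valid replicate shows activation above 250% relative to neutral control wells; inactive = the rest, any valid replicate at or below 250%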;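 also: OY570 slx delta 5 strain wells were the positive control but not used for scaling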
# CR mimetic SO: yeast age-related superoxide inhibition as caloric restriction mimetic. S. cerevisiae aged cells, superoxide DHE fluorescence; hits give low values. superoxide response (% of plate mean), % at 10 µM. 330,000 tested, 0.18% active. AID 2690;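 active = superoxide response under a set limit, about three screen SD below normal, cut at about 65% in these data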;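 also: yeast aged for seven days with compound at 30 °C before DHE staining; 100% = average MFI of all compound-treated wells on the plate with controls excluded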
# MPTP inh: blocks calcium-induced mitochondrial swelling. inhibition, % at 10 µM. 360,000 tested, 1.4% active. isolated mouse mitochondria, Ca2+ swelling absorbance, 30 min;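 active = inhibition of 50% or more, scaled per plate between neutral and stimulator controls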;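 also: 0% = DMSO wells given calcium and 100% = 1 mM EGTA wells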
# FAS TE block: FAS thioesterase (human) inhibition; P49327; recombinant FAS-TE, OMFH fluorogenic substrate, fluorescence endpoint; inhibition, % at 15 µM; 360,000 tested, 0.67% active;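 active = compounds whose normalised, plate-corrected inhibition of enzyme fluorescence in the single-dose primary screen is 50% or more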;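 also: 0% = DMSO with enzyme and 100% = substrate without enzyme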
# Target sequence (P49327 whole entry, looked up): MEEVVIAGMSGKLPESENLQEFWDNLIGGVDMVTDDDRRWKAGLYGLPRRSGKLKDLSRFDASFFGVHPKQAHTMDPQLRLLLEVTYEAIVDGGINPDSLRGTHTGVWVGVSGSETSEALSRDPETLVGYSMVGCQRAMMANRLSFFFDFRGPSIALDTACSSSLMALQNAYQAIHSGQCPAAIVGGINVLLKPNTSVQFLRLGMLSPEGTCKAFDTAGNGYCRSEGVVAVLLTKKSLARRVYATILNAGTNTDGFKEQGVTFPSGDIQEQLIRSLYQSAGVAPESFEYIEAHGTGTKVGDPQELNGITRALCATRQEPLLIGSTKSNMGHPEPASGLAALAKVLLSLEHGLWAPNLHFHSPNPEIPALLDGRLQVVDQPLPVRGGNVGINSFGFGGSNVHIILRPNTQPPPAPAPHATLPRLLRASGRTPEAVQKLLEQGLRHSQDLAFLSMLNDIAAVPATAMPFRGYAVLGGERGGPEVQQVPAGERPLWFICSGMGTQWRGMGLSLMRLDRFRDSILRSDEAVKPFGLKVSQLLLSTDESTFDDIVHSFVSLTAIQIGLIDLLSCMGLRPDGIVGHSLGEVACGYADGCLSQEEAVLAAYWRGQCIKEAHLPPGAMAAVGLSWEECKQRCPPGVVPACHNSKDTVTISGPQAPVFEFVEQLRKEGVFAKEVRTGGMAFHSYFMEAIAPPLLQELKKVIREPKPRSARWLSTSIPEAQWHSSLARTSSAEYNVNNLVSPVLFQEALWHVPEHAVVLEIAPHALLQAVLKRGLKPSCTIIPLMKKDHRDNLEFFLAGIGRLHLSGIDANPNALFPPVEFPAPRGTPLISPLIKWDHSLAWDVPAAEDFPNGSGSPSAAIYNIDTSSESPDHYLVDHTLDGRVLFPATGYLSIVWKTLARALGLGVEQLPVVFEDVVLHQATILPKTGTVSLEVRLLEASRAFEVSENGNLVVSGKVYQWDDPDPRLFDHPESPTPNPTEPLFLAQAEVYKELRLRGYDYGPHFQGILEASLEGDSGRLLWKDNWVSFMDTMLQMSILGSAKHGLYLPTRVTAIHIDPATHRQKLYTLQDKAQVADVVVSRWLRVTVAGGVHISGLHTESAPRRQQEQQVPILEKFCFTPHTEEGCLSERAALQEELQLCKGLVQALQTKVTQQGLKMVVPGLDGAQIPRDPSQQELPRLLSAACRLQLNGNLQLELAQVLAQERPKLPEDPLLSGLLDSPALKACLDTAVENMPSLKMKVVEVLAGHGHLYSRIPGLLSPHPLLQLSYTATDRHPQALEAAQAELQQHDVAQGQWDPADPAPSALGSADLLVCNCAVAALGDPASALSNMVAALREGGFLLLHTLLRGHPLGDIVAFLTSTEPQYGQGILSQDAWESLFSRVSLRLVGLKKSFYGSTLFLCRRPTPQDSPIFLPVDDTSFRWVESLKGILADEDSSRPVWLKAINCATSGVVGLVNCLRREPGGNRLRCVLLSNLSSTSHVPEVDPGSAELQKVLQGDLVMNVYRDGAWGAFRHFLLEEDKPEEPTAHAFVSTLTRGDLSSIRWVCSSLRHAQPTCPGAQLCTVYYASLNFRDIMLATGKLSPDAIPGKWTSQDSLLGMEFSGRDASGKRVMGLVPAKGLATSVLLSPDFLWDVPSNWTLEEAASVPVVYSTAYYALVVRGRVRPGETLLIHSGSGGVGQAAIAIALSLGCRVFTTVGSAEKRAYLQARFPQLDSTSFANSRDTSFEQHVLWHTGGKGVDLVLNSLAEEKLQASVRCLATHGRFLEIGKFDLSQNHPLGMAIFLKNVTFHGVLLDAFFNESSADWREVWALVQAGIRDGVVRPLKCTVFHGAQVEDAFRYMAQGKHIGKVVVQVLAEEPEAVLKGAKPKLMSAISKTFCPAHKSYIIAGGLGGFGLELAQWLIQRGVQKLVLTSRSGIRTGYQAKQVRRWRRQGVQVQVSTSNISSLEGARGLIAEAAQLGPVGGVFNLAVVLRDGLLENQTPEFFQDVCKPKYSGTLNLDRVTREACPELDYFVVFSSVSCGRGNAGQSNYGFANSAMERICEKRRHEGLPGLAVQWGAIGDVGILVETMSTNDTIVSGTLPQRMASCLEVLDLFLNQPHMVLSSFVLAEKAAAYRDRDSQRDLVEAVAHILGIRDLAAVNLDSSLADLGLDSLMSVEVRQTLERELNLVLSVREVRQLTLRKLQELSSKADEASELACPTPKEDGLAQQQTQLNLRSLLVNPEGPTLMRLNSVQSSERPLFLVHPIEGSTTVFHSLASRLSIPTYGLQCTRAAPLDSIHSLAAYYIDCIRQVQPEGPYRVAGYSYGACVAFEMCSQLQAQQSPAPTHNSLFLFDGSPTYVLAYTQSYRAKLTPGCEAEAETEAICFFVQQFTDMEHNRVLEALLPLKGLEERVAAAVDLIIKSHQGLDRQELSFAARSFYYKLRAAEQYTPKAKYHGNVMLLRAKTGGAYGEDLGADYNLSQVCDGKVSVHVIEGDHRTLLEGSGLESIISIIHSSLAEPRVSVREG
# Numbers without * were called inactive; · = no result shown.
SMILES,H9c2 protect,aDG glyco act,Mot1-301 SUMO,CR mimetic SO,MPTP inh,FAS TE block
Cc1cc(CN(C)C(=O)c2ccc(OC3CCN(CCc4ccccc4)CC3)cc2)on1,-7.7,0.0,10.4,90.0,1.7,1.1
COCCn1nnnc1CN(CCc1ccccc1)Cc1cc2cc(OC)ccc2[nH]c1=O,64.0*,0.4,-0.8,85.8,-0.8,-1.9
CC1=C(C(=O)N(C)C)CC(CC(=O)NCCN2CCOCC2)C(=O)N1CCCN1CCCC1=O (configuration not stated),0.3,-0.1,·,·,-0.3,-8.3
COc1cccc(/C=N/NC(=O)C(=O)N/N=C/c2cccc(OC)c2O)c1O,65.7*,0.7,·,·,0.8,5.4
O=C1COc2ccc(-c3n[nH]c(=O)c4ccccc34)cc2N1,58.8*,-0.2,-6.2,84.2,-0.5,-4.0
S=c1[nH]nc(-c2cc(-c3ccccc3)n[nH]2)n1/N=C/c1ccccc1,-9.1,-0.1,164.4,122.5,7.9,5.9
O=C(CSc1nc2ccccc2s1)NCc1cc([N+](=O)[O-])ccc1O,-2.8,-0.2,3.2,105.0,3.4,2.5
CN1CCN(C(=O)Nc2ccc([N+](=O)[O-])cc2)CC1,-3.6,-0.2,-14.3,85.0,1.3,-3.7
O=C(OCC(=O)N1CCN(C(=O)c2ccco2)CC1)c1cc(-c2ccco2)nc2ccccc12,49.0*,-0.2,3.9,145.2,1.8,1.0
CN(C)CCN(C)C1CN(Cc2ccc([N+](=O)[O-])cc2)S(=O)(=O)C1 (configuration not stated),-5.6,0.4,·,·,-1.2,-1.1
CCSc1nnc(-c2ccc(S(=O)(=O)N3CCOCC3)cc2)n1CC1CCCO1 (configuration not stated),-1.3,-0.3,137.4,119.5,-0.7,-8.6
Cc1ccc(-c2nnc(SCC(=O)NCC3CCCO3)nc2-c2ccc(C)cc2)cc1 (configuration not stated),-4.3,-0.3,·,·,-0.1,3.0
S=C(NCC1CCCCC1)Nc1cccnc1,3.2,0.6,-20.6,105.4,0.8,-8.0
CSc1ccc(C(O)c2ncc(-c3ccccc3F)[nH]2)cc1 (configuration not stated),-11.7,-0.2,·,·,0.7,-5.3
O=C(CNC(=O)c1nc[nH]c1C(=O)N1CCc2ccccc2C1)OCc1ccccc1,104.8*,-0.1,-4.0,109.2,-0.2,-3.1
O=C(c1cccc(Cl)c1)N1CCC(=O)N([C@H](COCc2cccc(Cl)c2)Cc2ccccc2)CC1,·,0.1,·,·,-2.0,26.8
O=C(NNC(=O)c1ccccc1OCc1ccccc1Cl)c1csc(N2CCOCC2)n1,52.0*,-0.1,-4.7,106.8,-0.4,9.4
CCC1(CC)NC(=O)N(CC(=O)OCC(=O)Nc2ccccc2[N+](=O)[O-])C1=O,70.1*,-0.3,10.5,123.8,-2.4,-4.0
N#C/C(=C\c1ccc(N2CCOCC2)c([N+](=O)[O-])c1)c1nc2ccccc2[nH]1,61.5*,-0.3,6.2,108.1,8.8,13.5
C[C@@]12C(=O)N(c3cccc(Cl)c3)C(=O)N1[C@H](c1ccc(Cl)cc1)[C@@H]1C(=O)N(C3CCCCC3)C(=O)[C@@H]12,-2.0,0.4,-0.3,96.7,0.4,58.6*
CC(=O)Nc1ccc(NC(=O)c2ccccc2S(=O)(=O)c2ccccc2[N+](=O)[O-])cc1,15.3,0.6,-9.3,93.6,0.5,-6.5
CSCC[C@H](NC(=O)OC(C)(C)C)C(=O)N/N=C/c1cccc2cccnc12,51.8*,0.3,-5.7,107.9,2.8,-3.1
Cc1[nH]c2ccccc2c1C(=O)CSc1nc2ccccc2[nH]1,66.5*,-0.3,-9.4,96.3,1.8,6.5
O=C(c1ccc(N2CN(C(=O)c3ccco3)c3nc4ccccc4nc32)cc1)N1CCOCC1,72.2*,-0.2,-18.7,104.6,0.4,12.0
CC(C)(C)NC(=O)C(c1ccc(-c2ccccc2)cc1)N(C[C@H]1CC[C@@H]([C@@H]2CC[C@H](CO)O2)O1)C(=O)c1ccc(C(C)(C)C)cc1 (some centres not stated),-14.5,0.3,·,109.3,-1.1,13.0
SMILES,H9c2 protect,aDG glyco act,Mot1-301 SUMO,CR mimetic SO,MPTP inh,FAS TE block
COc1ccccc1OCCSc1nc2ccccc2c(=O)[nH]1,66.3*,-0.1,-9.0,103.3,1.7,1.7
CC(Oc1ccccc1)C(=O)Nc1nc(-c2ccccn2)cs1 (configuration not stated),51.6*,0.6,·,·,0.7,-1.2
CCN1CCN(c2ccc(S(=O)(=O)N3CCCCC3)cc2NC(=O)Cc2c(F)cccc2Cl)CC1,4.5,-0.3,322.4,96.5,-0.1,-3.6
Cc1ccc(S(=O)(=O)N2CCCOC2CNC(=O)C(=O)NCc2ccc3c(c2)OCO3)cc1 (configuration not stated),-2.2,-0.5,5.6,101.2,1.1,-3.9
Cc1nn(C(=O)c2ccccc2)c2c1C(=O)CC(C)(C)C2,12.1,-0.1,494.9*,98.4,1.6,-4.8
COc1ccc(NC(=O)CN(C)C(=O)C2=COCCO2)cc1,0.6,0.1,-13.4,104.3,-0.1,-3.6
Cc1cc(C)c(CSc2nnnn2-c2ccc(C(=O)O)cc2)c(C)c1,-2.3,-0.1,581.2*,162.0,-0.2,-2.9
CC(NCCN(C)C)C(=O)C12CC3CC(CC(C3)C1)C2 (configuration not stated),-0.3,0.0,-39.0,116.5,0.1,-8.4
COCc1nc2sc3c(c2c(=O)[nH]1)CCCC3,13.9,0.0,481.1*,96.9,1.9,-9.8
COc1cccc2cc(-c3nc(-c4cccs4)cs3)c(=O)oc12,87.0*,-0.7,0.7,102.0,0.0,16.2
CN1CCN(c2nc3c(c(=O)n(C)c(=O)n3C)n2Cc2ccc(Cl)cc2)CC1,12.3,0.3,288.8*,103.7,0.1,-5.0
CCOC(=O)N1CCN(S(=O)(=O)c2ccc(OCC(=O)OC)c(Cl)c2)CC1,7.1,-0.1,286.7*,108.5,0.7,-5.8
CCCC1NC(=O)c2cccnc2-n2c1nc1cc(F)c(F)cc1c2=O (configuration not stated),-5.4,0.1,·,·,-0.6,0.2
CCCN(C(=O)CSCc1ccccc1C)c1c(N)n(Cc2ccccc2)c(=O)[nH]c1=O,10.6,0.0,73.5,92.3,-1.1,-3.0
C=C(C)Cn1c(SCC)nc2ccccc2c1=O,-7.4,-0.1,-10.6,97.3,3.6,3.1
CCc1cc(=O)[nH]c(SC/C=C/c2ccccc2)n1,-5.4,0.0,-7.9,87.8,0.6,-8.4
CCN(CC(=O)Nc1c(F)cccc1F)C(=O)CCc1nc2ccccc2c(=O)[nH]1,64.5*,-0.1,3.2,107.2,-3.1,-2.8
CC(=O)Oc1c(Br)cc(N(C(C)=O)S(=O)(=O)c2ccccc2)c2ccccc12,-17.3,3.0*,323.8,106.3,1.6,19.6
COC(=O)/C(=C(O)\C=C\c1ccccc1[N+](=O)[O-])c1nc2ccccc2[nH]1,68.2*,-0.3,2.9,98.2,1.0,26.0
COc1ccc(-c2nc3c(c(SCC(=O)Nc4cccc(O)c4)n2)Cc2c(CO)cnc(C)c2O3)cc1,65.9*,-0.1,2.7,99.6,-1.0,-8.6
CCn1ncc(Br)c1C(=O)Nc1ccccc1OC,-3.4,0.0,234.0,85.6,0.2,3.1
COc1ccc(NC(=O)C(OC(=O)c2ccc([N+](=O)[O-])o2)c2ccccc2)cc1Cl (configuration not stated),52.4*,0.0,-2.5,111.7,2.6,34.2
CC1CC(=O)N(CC(=O)Nc2ccccc2F)c2ccccc2S1(=O)=O (configuration not stated),8.7,-0.1,-11.3,83.2,-0.7,-7.0
CCCCC(=O)NC(c1ccc(N(CC)CC)cc1)c1ccc2cccnc2c1O (configuration not stated),52.2*,0.2,9.1,88.2,2.6,-1.3
